Source: PubChem BioAssay
Hits are enriched below; roughly 4.3% of the tested compounds scored in any of these assays.
Peg3 promoter – Peg3 promoter activity inhibition. HeLa PEG-Prom luciferase reporter, luminescence, overnight. inhibition, % at 20 µM. actives 1.7% (n = 360,000);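 active means inhibition of at least 50% at 20 µM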
KKLEB tox – counter-screen for CF NF-kB inhibitors: cytotoxicity; KKLEB CF airway cells viability, ATPlite luminescence, overnight; stronger effect = lower value; cells stimulated with P. aeruginosa culture filtrate; activity change (cytotoxicity), % at 5 µM; actives 0.36% (n = 360,000);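 active means corrected activity change at or below -50% at 5 µM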
CF NFkB inh – blocks PAF-induced NF-kB reporter in cystic fibrosis cells. KKLEB NF-kB-GFP reporter, GFP fluorescence overnight. inhibition, % at 5 µM. actives 0.86% (n = 360,000);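 active means at least 50% inhibition at 5 µM, scaled per plate between neutral and stimulator controls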;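 further: PAF is a Pseudomonas aeruginosa culture filtrate used as stimulus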
HIF-2a inh – blocks HIF-2a reporter activity | actives 0.72% (n = 360,000) | inhibition, % at 18.8 µM | 786-0 RCC cells HIF-2a reporter, luciferase luminescence, overnight;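 active means inhibition of the luminescence signal of 40% or more relative to plate controls, in a single-dose primary screen at 18.75 µM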
MITF TRPM1 inh – MITF TRPM1 promoter inhibition in SK-MEL-5 cells | SK-MEL-5 TRPM1 promoter luciferase, 24 h | inhibition, % at 12.5 µM | actives 0.83% (n = 330,000) | AID 488899;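 active means mean inhibition across replicates of 60% or more, whatever share of single replicates reaches that level; inconclusive means some that reach 60%, reason not given; inactive means mean inhibition across replicates below 60%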
CHOP inh – blocks CHOP induction under ER stress; actives 3.8% (n = 220,000); AID 2732; CHO-K1 CHOP-promoter luciferase, tunicamycin-induced, 15-18 h; inhibition, % at 10 µM;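 active means compounds that reduced the stress-induced luciferase reporter signal by more than about 70% of percent inhibition, limit read from the data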
Large screens that a line does not name were inactive.

CN(c1ccc(-c2csc(NC(=O)CCCc3nc4ccccc4c(=O)[nH]3)n2)cc1)S(C)(=O)=O	none (no result: MITF TRPM1 inh, CHOP inh)
NC(=S)N=Nc1c(O)n(Cc2ccc(F)cc2)c2ccccc12	none
CC(Oc1ccccc1)C(=O)N1CCN(c2ccc(N3CCCCC3)nn2)CC1 (stereo unspecified)	none (no result: CHOP inh)
COc1ccc(NCc2cc3cc(OC)ccc3[nH]c2=O)cc1	none
O=C(NCCCCCCNC(=O)OCc1ccccc1)OCc1ccccc1	none (no result: CHOP inh)
C=CCOC(=O)C1=C(C)NC(SC)=C(C#N)C1c1ccc(OCC)cc1 (stereo unspecified)	CHOP inh 95
COc1ccc(N2CC(C(=O)N3CCN(c4ccccc4)CC3)CC2=O)cc1 (stereo unspecified)	none (no result: CHOP inh)
O=C(CN(Cc1ccccc1F)C(=O)c1csnn1)NC1CCCCC1	HIF-2a inh 56.6 (no result: CHOP inh)
Cc1ccc(C(=O)c2cc3c(cc2N)OCCO3)cc1	CHOP inh 73
NC(=S)c1cc2ccc(O)cc2oc1=O	none
CN(c1ccccc1)S(=O)(=O)c1ccc(C(=O)NCc2ccccc2F)cc1	none (no result: CHOP inh)
O=c1[nH]c2ccc(Cl)cc2c(=O)n1Cc1ccco1	CHOP inh 81
COc1ccc(/C=C(\C#N)C(=O)OCC(=O)Nc2c(C)cccc2C)cc1	CHOP inh 75
CC(=O)Nc1ccc(NC(=O)C(C)OC(=O)c2ccc3ccccc3n2)cc1 (stereo unspecified)	none (no result: CHOP inh)
O=C(COC(=O)c1ccc2c(c1)C(=O)N(c1cccc3ncccc13)C2=O)c1ccc(Cl)cc1	CHOP inh 87
Cc1ccc(NC(=O)C(C)Sc2nc(=O)cc(N)n2-c2ccccc2)cc1 (stereo unspecified)	CHOP inh 73.3
OCCC1CN(C/C=C/c2ccco2)CCN1Cc1ccccc1 (stereo unspecified)	none (no result: CHOP inh)
CCN=c1scc(-c2ccc3c(c2)NC(=O)CO3)n1N=C1CCCC1	none (no result: CHOP inh)
COc1cc(C(=O)Nc2nnc(C(C)(C)C)s2)c([N+](=O)[O-])cc1OC	Peg3 promoter 62.0
CC(C)(C)c1csc(NC(=O)c2cccs2)n1	CHOP inh 71
CCCCCCCCCCCC(=O)N1CC(=O)NC(=O)C1	none
COc1ccc(NS(=O)(=O)c2cccs2)cc1S(=O)(=O)N1CCCCC1	none (no result: CHOP inh)
CC(C)(C)C(=O)Nc1cc(S(=O)(=O)Nc2ccc(Cl)cc2)ccc1Cl	CHOP inh 74.9
Cc1ccc(-c2nc(NCc3ccco3)c3ccccc3n2)cc1	none
CC(=O)Nc1ccc(-c2ccnc3c2CC(C(=O)Nc2cccnc2)O3)cc1 (stereo unspecified)	none (no result: MITF TRPM1 inh, CHOP inh)
COc1cc(NC(=O)c2ccc(C(C)(C)C)cc2)c(OC)cc1NC(=O)CN1CCCCC1	none
O=C(Nc1ccc(N2CCN(C(=O)c3ccc(Cl)cc3)CC2)cc1)c1ccc2c(c1)OCCO2	MITF TRPM1 inh 73.3
Cc1ccc(NC(=O)COc2ccccc2CNC(C)(C)CC(C)(C)C)cc1	Peg3 promoter 75, CHOP inh 74
COC(=O)C1=C(C(=O)OC)[C@@H]2N(Cc3ccccc3)c3ccccc3[C@@]23C[C@@H](C(=O)OC)N(C(=O)COCc2ccccc2)C3=N1	Peg3 promoter 55
COc1cc(CNCCc2ccccc2)cc(Cl)c1OCc1ccccc1	Peg3 promoter 90
CCCCCc1c(C)nc(N2CCc3ccccc3C2)[nH]c1=O	none
CC1(c2ccccc2)CC(C)(C)N2C(=O)Cc3cccc1c32 (stereo unspecified)	CHOP inh 72
CC1(C(=O)O)CCN1C(=O)c1ccccc1F (stereo unspecified)	none (no result: MITF TRPM1 inh, CHOP inh)
COc1ccc(C=C2C(=O)c3ccccc3C2=O)cc1O	none
O=C(c1ccco1)N1CCCC(c2nc3c(nnn3Cc3c(Cl)cccc3Cl)c(=O)[nH]2)C1 (stereo unspecified)	none (no result: CHOP inh)
COCc1nc(-c2ccc(-c3ccc(OC)cc3)nc2OC)no1	none
C=CCN=C(NC#N)SCC(=O)c1cccc(OC)c1	CF NFkB inh 61
Cc1nc(SC2CC(=O)N(c3cc(Cl)cc(Cl)c3)C2=O)nc2c1CCCC2 (stereo unspecified)	CHOP inh 95
COc1ccc(NC(=O)CC2C(=O)N(Cc3ccccc3)C(=S)N2CCN2CCOCC2)cc1 (stereo unspecified)	none
Cn1nc(C2CC2)cc1NC(=O)C1(C)CCN1C(=O)Cc1ccc(-c2ccccc2)cc1 (stereo unspecified)	none (no result: MITF TRPM1 inh, CHOP inh)
Cc1ccc(NS(=O)(=O)c2ccc(-c3cnc(C4CC4)o3)cc2)cc1	none (no result: CHOP inh)
CCCCC#Cc1nc(N)c2ncn([C@@H]3O[C@H](C(=O)NCC)[C@@H](O)[C@H]3O)c2n1	none (no result: Peg3 promoter, KKLEB tox, CF NFkB inh, HIF-2a inh, MITF TRPM1 inh)
Cc1nc2ccc(F)cc2cc1C(=O)NCC1CCCO1 (stereo unspecified)	KKLEB tox -89
O=C(Nc1nccs1)c1cccc(N2C(=O)c3cccc4c([N+](=O)[O-])ccc(c34)C2=O)c1	Peg3 promoter 110
CCOc1ccc(CCNC(=O)c2cn(C)c3ccc(S(=O)(=O)N4CCOCC4)cc3c2=O)cc1OCC	none (no result: CHOP inh)
Cc1cccnc1NS(=O)(=O)c1ccccc1	none (no result: MITF TRPM1 inh, CHOP inh)
COc1ccc(OC)c(NC(=O)CCC(=O)Nc2nnc(C(C)C)s2)c1	none (no result: CHOP inh)
C=CC[C@]12C=C(OC)C(=O)C=C1O[C@@H](c1ccc3c(c1)OCO3)[C@H]2C	none (no result: CHOP inh)
Cc1cc(C)n(Cc2ccc(Cl)c(Cl)c2)c(=O)c1S(=O)(=O)c1ccccc1	CHOP inh 74.4
O=C(/C=C/c1ccc(Cl)cc1Cl)Nc1cccc(S(=O)(=O)NC2=NCCC2)c1	KKLEB tox -58
COCC(=O)N1CCC(Oc2ccc(C(=O)N3CCSCC3)cc2)CC1	none (no result: CHOP inh)
CCn1c(CNc2cccc(Cl)c2)nnc1SCC(=O)OC1CCCCC1	CHOP inh 72
CC(=O)N(C(C)=O)n1c(/C=C/c2cccc([N+](=O)[O-])c2)nc2ccccc2c1=O	CHOP inh 93
CCCCCCn1cc(CN2CC(N3CCN(CCO)CC3)CS2(=O)=O)nn1 (stereo unspecified)	none (no result: Peg3 promoter, KKLEB tox, CF NFkB inh, MITF TRPM1 inh, CHOP inh)
NS(=O)(=O)c1ccc(CCNC(=O)CSCC(=O)Nc2ccc(Cl)cc2)cc1	none (no result: CHOP inh)
CC1CC2C3CCC4=CC(=O)C=CC4(C)C3(F)C(O)CC2(C)C1(O)C(=O)CO (stereo unspecified)	CF NFkB inh 77
Cc1c2c(nc3ccccc13)CCC(C(C)(C)C)C2 (stereo unspecified)	CHOP inh 71.9
O=C(NC(=S)Nc1ccc(Br)cn1)c1cncc(Br)c1	CHOP inh 81
CCN1C(=O)CC(C(=O)Nc2ccc(F)cc2)SC1=Nc1ccc2c(c1)OCO2 (stereo unspecified)	none
COc1cc(CN2CCCN(C)CC2)cc([N+](=O)[O-])c1O	none (no result: CHOP inh)
CCOC(=O)c1c(N)sc(C(O)(C(F)(F)F)C(F)(F)F)c1-c1ccc(F)cc1	CHOP inh 78
CN(C)S(=O)(=O)c1ccc(-c2csc(N/N=C/c3ccco3)n2)cc1	Peg3 promoter 61, MITF TRPM1 inh 72
COc1ccc(C(O)P(=O)(OCCC(C)C)c2ccc(N(C)C)cc2)cc1 (stereo unspecified)	none (no result: CHOP inh)
